Source: PubChem BioAssay (National Center for Advancing Translational Sciences (NCATS))
Hits are enriched below; roughly 3.2% of the tested compounds scored in any of these assays.
Lassa entry inh = inhibitors of Lassa virus binding or cell entry. AID 540256. Potency, µM (titrated, usually from 37.9 µM), actives largely listed as inhibitors. Lassa virus pseudotype entry inhibition, cell reporter. 300,000 tested, 1.2% active; calls by dose curve; tested in HEK293 cells; note: nearly all actives have a fitted effect of over 50% in size
Marburg entry inh = Marburg virus entry inhibition | 300,000 tested, 1.8% active | Marburg virus pseudotyped entry inhibition, cell reporter | AID 540276 | Potency, µM (series often up to 37.8 µM), hits mostly inhibitors; calls by dose curve; tested in HEK293 cells
Vaccinia mCherry = inhibitors of vaccinia virus infection (mCherry reporter signal). Vaccinia virus mCherry reporter infection, fluorescence. 310,000 tested, 0.63% active. Potency, µM (series often up to 36.5 µM), hits mostly inhibitors. AID 720579; calls by dose curve; tested in A549 cells; note: nearly all actives have a fitted effect of over 35% in size
VACV Venus inh = vaccinia inhibition (Venus reporter); Potency, µM (series often up to 36.5 µM), usual class: inhibitors; Vaccinia virus Venus reporter expression, fluorescence; 330,000 tested, 0.46% active; calls by dose curve; tested in A549 cells; note: nearly all actives have a fitted effect of over 30% in size
FMDV antiviral = blocks foot and mouth disease virus | FMDV antiviral cell-based qHTS | Potency, µM (highest dose often 57.9 µM), hits mostly inhibitors | 410,000 tested, 1.2% active; calls by dose curve; tested in HEK293T cells; note: read-out not given here; nearly all actives have a fitted effect of over 45% in size
Numbers stand for hits; ! = not active in a repeat.

What do the screens show for `Cc1ccc(NC(=O)c2ccc(OCc3c(C)noc3C)cc2)cc1C`?
Lassa entry inh: inconclusive; Marburg entry inh: 10µM; Vaccinia mCherry: inactive; VACV Venus inh: inactive; FMDV antiviral: 31.6µM

Results for COc1ccc(NS(=O)(=O)c2ccc(N3CCOCC3)c(NC(=O)c3ccccc3Cl)c2)cc1 ?
Lassa entry inh: 1.6µM; Marburg entry inh: inconclusive; Vaccinia mCherry: inactive; VACV Venus inh: inactive; FMDV antiviral: inactive

What do the screens show for `c1ccc(C(c2nnnn2C2CCCC2)N2CCN(c3ccccc3)CC2)cc1` (stereo not given)?
Lassa entry inh: 18.3µM; Marburg entry inh: inconclusive; Vaccinia mCherry: inactive; VACV Venus inh: inactive; FMDV antiviral: inactive

What do the screens show for `CC(=O)c1ccc(N2CCN(C(=O)c3nn(Cc4ccccc4)c(=O)c4ccccc34)CC2)cc1`?
Lassa entry inh: 10µM; Marburg entry inh: inconclusive; Vaccinia mCherry: inactive; VACV Venus inh: inactive; FMDV antiviral: inactive

How did CC1=C(C(=O)Nc2ccccc2)C2(CCCCC2)C(C#N)=C(SCC(N)=O)N1 do in these assays?
Lassa entry inh: inactive; Marburg entry inh: inactive; Vaccinia mCherry: inactive; VACV Venus inh: inactive; FMDV antiviral: inactive

Results for O=c1[nH]c(-c2ccccn2)nc(C(F)(F)F)c1Br ?
Lassa entry inh: inconclusive; Marburg entry inh: inconclusive; Vaccinia mCherry: 11.2µM; VACV Venus inh: inactive; FMDV antiviral: inactive

What do the screens show for `Cc1ccc(C(=O)N(CCCN(C)C)c2nc3ccc(Cl)cc3s2)cc1C`?
Lassa entry inh: inconclusive; Marburg entry inh: 8.9µM; Vaccinia mCherry: inactive; VACV Venus inh: inactive; FMDV antiviral: inconclusive

How did CC(=O)Nc1ccc2[nH]c3ccccc3c2c1 do in these assays?
Lassa entry inh: inactive; Marburg entry inh: inactive; Vaccinia mCherry: inactive; VACV Venus inh: inactive

How did COC(=O)c1ccc(-c2nc3ccccc3[nH]2)cc1 do in these assays?
Lassa entry inh: 7.3µM; Marburg entry inh: 1.8µM; Vaccinia mCherry: inactive; VACV Venus inh: inactive; FMDV antiviral: inactive

What do the screens show for `CCOc1cccc2sc(NC(=O)CS(=O)(=O)c3ccc(C)cc3)nc12`?
Lassa entry inh: inactive; Vaccinia mCherry: inactive; VACV Venus inh: inactive; FMDV antiviral: inactive

What do the screens show for `CCN(CC)S(=O)(=O)c1ccc(N2CCN(c3ccccc3OC)CC2)c(N)c1`?
Lassa entry inh: inconclusive; Marburg entry inh: inconclusive; Vaccinia mCherry: inconclusive; VACV Venus inh: inactive; FMDV antiviral: 22.4µM

Results for COc1cc2nc(N3CCCN(C)CC3)nc(NC3CCN(Cc4ccccc4)CC3)c2cc1OC ?
Lassa entry inh: 1.83µM; Marburg entry inh: inconclusive; Vaccinia mCherry: inconclusive; VACV Venus inh: 11.2µM!

Results for C[n+]1c2cc(N)ccc2cc2ccc(N)cc21 ?
Vaccinia mCherry: 5.6µM; VACV Venus inh: inconclusive; FMDV antiviral: inconclusive

Results for C/C=C(\C)C(=O)NCCN1Cc2ccccc2OC(c2ccccc2OC)C1 (stereo not given) ?
Vaccinia mCherry: inactive; VACV Venus inh: inactive; FMDV antiviral: inactive

What do the screens show for `C[n+]1c2cc(N)ccc2cc2ccc(N)cc21` (tested in a mixture with another compound)?
VACV Venus inh: inconclusive; FMDV antiviral: inactive

What do the screens show for `CC(C)(C)S(=O)(=O)/C(C#N)=C/c1cccn1S(=O)(=O)c1ccccc1`?
Vaccinia mCherry: inactive; VACV Venus inh: inactive; FMDV antiviral: inactive

What do the screens show for `O=C(NC1CCN(Cc2ccccc2)CC1)c1ccccc1OCc1ccccc1Cl`?
Lassa entry inh: 10µM; Marburg entry inh: inconclusive; Vaccinia mCherry: inactive; VACV Venus inh: inactive; FMDV antiviral: inactive

What do the screens show for `C#CC(=O)N(c1cc(OC)ccc1OC)C(C(=O)NC1CCCC1)c1cccs1` (stereo not given)?
Lassa entry inh: 3.55µM; Marburg entry inh: 2µM; Vaccinia mCherry: 11.2µM; VACV Venus inh: 10µM; FMDV antiviral: inconclusive

Results for CN(C)N=Nc1ccc(/C=C2\C=Cc3ccccc32)cc1 ?
Vaccinia mCherry: inactive; VACV Venus inh: inactive

How did C#CC(C)(CC)NC(=O)Cn1nnc(-c2ccc(OCc3ccccc3C)cc2)n1 (stereo not given) do in these assays?
Lassa entry inh: inconclusive; Marburg entry inh: inactive; Vaccinia mCherry: inconclusive; VACV Venus inh: inconclusive; FMDV antiviral: inactive
